Compound activity (PubChem)
Sampled rows, rich in hits. Any-hit rate of the full collection: about 6.7%.
Pf Dd2 growth: P. falciparum Dd2 growth inhibitors, primary screen, SYBR Green fluorescence, single dose replicates | 72 h; active compounds read low | activity change, % at 10 µM | 94,000 compounds, 2.3% hits | AID 1159554, 2015; in the data active means activity change below about -80%; inconclusive means no clear call, values can overlap the other calls
C diff HTS: C. difficile growth inhibitors, primary screen, HTS; Clostridium difficile clinical isolate growth, OD600, 24 h; active compounds read low; growth activity, negative = inhibition, % at 16 µg/mL (by protocol); 86,000 compounds, 0.25% hits; AID 1259249, 2017;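 active means mean growth activity at or below -80% and every replicate also at or below -80%; inconclusive means mean at or below -80% but some replicate above -80%; inactive means mean growth activity above -80%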
T cruzi growth-1: T. cruzi intracellular proliferation inhibitors, primary screen, cell-based, beta-gal Tulahuen parasites, NIH3T3 host, luminescence; T. cruzi beta-gal in NIH3T3, GalScreen luminescence, 90 h; inhibition, % at 8.34 µM; 77,000 compounds, 5.9% hits; AID 624255, 2012;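 active means mean inhibition above about 93%, with at least 55% of replicates each passing it, limit read from the data, passing the limit was not always enough; inconclusive means only one of those two conditions holds; inactive means neither condition holds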
T cruzi growth-2: T. cruzi intracellular proliferation inhibitors, confirmation, cell-based, NIH3T3 host, beta-gal parasite, luminescence, cherry-pick; shares compounds with T cruzi growth-1; T. cruzi beta-gal in NIH3T3, GalScreen luminescence, 90 h; inhibition, % at 8.35 µM; 5,600 compounds, 72% hits; AID 651739, 2012;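 active means mean replicate inhibition above about 95% and at least 55% of replicates individually reaching it, limit read from the data; inconclusive means only one of the two criteria is met; inactive means neither criterion is met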
T cruzi growth-3: inhibitors of intracellular T. cruzi replication, confirmation, NIH3T3 host cells, beta-gal parasites, cherry-pick, set 2; shares compounds with T cruzi growth-1; T. cruzi beta-gal in NIH3T3, GalScreen luminescence, 90 h; inhibition, % at 2.09 µM; 5,600 compounds, 21% hits;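 active means mean inhibition above about 95%, with at least 55% of replicates also reaching it, limit read from the data; inconclusive means meets just one of the two conditions; inactive means meets neither condition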
3T3 cytotox: cytotoxicity in mouse NIH/3T3 fibroblasts, confirmation, cytotoxicity control for T. cruzi proliferation inhibitor project, cell-based, cherry-pick, single point; shares compounds with T cruzi growth-1; NIH/3T3 viability, CellTiter-Glo ATP luminescence, 90 h; cytotoxicity (signal decrease), % at 8.35 µM; 5,600 compounds, 14% hits;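 active means mean signal decrease across replicates above about 35% based on untreated-well scatter, with enough replicates individually passing, limit read from the data; inconclusive means no rule stated though some were filed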
NIH3T3 tox 2: NIH/3T3 fibroblast cytotoxicity, confirmation, cytotoxicity control, cell-based, cherry-pick, single point, set 2; shares compounds with T cruzi growth-1; NIH/3T3 viability, CellTiter-Glo ATP luminescence, 90 h; inhibition, % at 24.9 µM; 5,600 compounds, 56% hits;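 active means mean loss of cell viability signal at or above a set limit, and enough replicates individually reaching it; inconclusive means meets only the mean limit or only the replicate share; inactive means meets neither condition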
Of the large screens only hits and unclear results are named; the others gave an inactive call (follow-up assays come after a bar, where shown).

CC(C)CC#Cc1cnc2c(c1)C(=O)N([C@@H](C)CO)C[C@@H](C)[C@H](CN(C)S(=O)(=O)c1ccccc1)O2	none
C[C@@H]1CN([C@H](C)CO)C(=O)Cc2cc(NC(=O)Nc3ccc(C(F)(F)F)cc3)ccc2O[C@@H]1CN(C)C(=O)Nc1ccc(F)cc1	none
C[C@@H]1CN([C@H](C)CO)C(=O)c2cc(NC(=O)CCCCCC(=O)Nc3ccccc3N)ccc2O[C@@H]1CN(C)Cc1ccc(Cl)c(Cl)c1	none (no result: C diff HTS)
CN1[C@@H]2c3ccc(C4=CCCCC4)c(=O)n3C[C@H]1[C@H](CO)[C@H]2C(=O)NCc1cccc(F)c1	none
CCCC#Cc1ccc([C@H]2[C@H]3CN(S(=O)(=O)Cc4ccccc4)CCCCN3[C@H]2CO)cc1	T cruzi growth-1 100 | T cruzi growth-2 104 | T cruzi growth-3 inactive | 3T3 cytotox inconclusive | NIH3T3 tox 2 76
O=C(C[C@@H]1C[C@H]2c3cc(NC(=O)c4ccc5c(c4)OCO5)ccc3O[C@H]2[C@@H](CO)O1)NCc1ccc(Oc2ccccc2)cc1	T cruzi growth-1 120 | T cruzi growth-2 inactive | T cruzi growth-3 inactive | 3T3 cytotox 45 | NIH3T3 tox 2 94
COc1ccc2c3c(n(C)c2c1)[C@H](CO)N(CC1CCOCC1)CC31CN(C(=O)c2cccc(F)c2)C1	none (no result: T cruzi growth-1)
C[C@@H]1CN([C@@H](C)CO)C(=O)c2cc(NC(=O)Nc3ccc(C(F)(F)F)cc3)ccc2O[C@@H](C)CCCCO[C@@H]1CN(C)Cc1ccc2c(c1)OCO2	T cruzi growth-1 123 | T cruzi growth-2 98 | T cruzi growth-3 113 | 3T3 cytotox inactive | NIH3T3 tox 2 inactive
C/C=C/c1ccc([C@@H]2[C@H](CN(C)S(=O)(=O)c3ccccc3)N[C@@H]2CO)cc1	T cruzi growth-1 108 | T cruzi growth-2 inactive | T cruzi growth-3 inactive | 3T3 cytotox inactive | NIH3T3 tox 2 37
C[C@@H]1CN([C@H](C)CO)C(=O)c2cc(NC(=O)Nc3ccccc3)ccc2O[C@H]1CN(C)S(=O)(=O)c1ccccc1	none
C[C@@H]1CN([C@@H](C)CO)C(=O)c2cc(-c3ccccc3F)cnc2O[C@@H]1CN(C)C	none
CN(C)C(=O)[C@@H]1[C@@H](CO)[C@@H]2Cn3c(cccc3=O)[C@H]1N2C(=O)c1ccccc1	none
C[C@@H]1CN([C@H](C)CO)S(=O)(=O)c2ccc(-c3ccncc3)cc2O[C@H]1CN(C)Cc1ccccc1	T cruzi growth-1 inconclusive | T cruzi growth-2 98 | T cruzi growth-3 100 | 3T3 cytotox 60 | NIH3T3 tox 2 94
C[C@H]1CN([C@@H](C)CO)C(=O)Cc2cc(NC(=O)Nc3ccc(F)cc3)ccc2O[C@@H]1CN(C)S(=O)(=O)c1ccccc1	none
Cc1ccccc1S(=O)(=O)N[C@H]1CC[C@@H](CCn2cc(-c3ccccc3)nn2)O[C@H]1CO	none
N#C[C@H]1N[C@@H](CO)[C@H]1c1ccc(C#Cc2ccccc2F)cc1	T cruzi growth-1 100 | T cruzi growth-2 103 | T cruzi growth-3 109 | 3T3 cytotox inactive | NIH3T3 tox 2 inactive
COc1ccc2c3c([nH]c2c1)[C@@H](CO)N(S(=O)(=O)c1ccccc1)CC31CCN(C)CC1	none (no result: T cruzi growth-1)
COC(=O)C[C@@H]1CC[C@H]2[C@H](COc3ccc(NC(=O)c4ccc(F)cc4)cc3C(=O)N2C)O1	none
O=C(C[C@H]1C[C@@H]2c3cc(NC(=O)C4CCC4)ccc3O[C@@H]2[C@@H](CO)O1)NCCc1ccccc1	none
Cc1ccc(S(=O)(=O)Nc2ccc3c(c2)C(=O)N([C@H](C)CO)C[C@H](C)[C@@H](CN(C)S(=O)(=O)c2ccc(Cl)cc2)OCCCC[C@@H](C)O3)cc1	T cruzi growth-1 108 | T cruzi growth-2 106 | T cruzi growth-3 inactive | 3T3 cytotox inactive | NIH3T3 tox 2 45
COCC(=O)Nc1ccc2c(c1)[C@H]1C[C@@H](CC(=O)NCc3ccc(Cl)cc3)O[C@@H](CO)[C@H]1O2	none
C[C@@H]1CN([C@H](C)CO)C(=O)c2cc(C3=CCCCC3)cnc2O[C@H]1CN(C)Cc1cccnc1	none
C[C@@H]1CN([C@@H](C)CO)C(=O)c2cc(C#CC3(O)CCCC3)cnc2O[C@@H]1CN(C)Cc1ccccn1	none
O=C(Nc1ccccc1F)N1CCCCN2[C@H](CO)[C@@H](c3ccc(/C=C/c4ccccc4)cc3)[C@H]2C1	T cruzi growth-1 104 | T cruzi growth-2 97 | T cruzi growth-3 inactive | 3T3 cytotox 59 | NIH3T3 tox 2 105
CNC(=O)C[C@H]1CC[C@@H]2[C@H](COc3ccc(NC(=O)c4cccs4)cc3C(=O)N2C)O1	none
COc1ccccc1-c1cnc2c(c1)C(=O)N([C@H](C)CO)C[C@@H](C)[C@@H](CN(C)C(C)=O)O2	T cruzi growth-1 98.7 | T cruzi growth-2 inconclusive | T cruzi growth-3 inactive | 3T3 cytotox inactive | NIH3T3 tox 2 inactive
CCCNC(=O)[C@@H]1[C@@H](CO)[C@@H]2Cn3c(ccc(-c4ccccc4F)c3=O)[C@@H]2N1C(=O)CC	none
C[C@@H]1CN([C@H](C)CO)C(=O)c2cc(NS(=O)(=O)c3ccc(Cl)cc3)ccc2O[C@@H](C)CCCCO[C@H]1CN(C)S(=O)(=O)c1cccs1	none
C[C@@H]1CN([C@@H](C)CO)C(=O)c2c(c3ccccc3n2C)-c2ccccc2CO[C@H]1CN(C)S(=O)(=O)c1ccc([N+](=O)[O-])cc1	none (no result: T cruzi growth-1)
O=C(Nc1cccc(F)c1)N[C@H]1CC[C@@H](CCNS(=O)(=O)c2cccc(Cl)c2)O[C@@H]1CO	none (no result: C diff HTS)
C[C@H]1CN([C@@H](C)CO)C(=O)c2cc(-c3ccncc3)cnc2O[C@@H]1CN(C)Cc1ccc(Oc2ccccc2)cc1	T cruzi growth-1 98.3 | T cruzi growth-2 104.8 | T cruzi growth-3 inactive | 3T3 cytotox inactive | NIH3T3 tox 2 103.5
